Source: the supplement of paper PMC11732987, “Enantioselective OTUD7B fragment discovery through chemoproteomics screening and high-throughput optimisation” (Communications Chemistry, 2025)
Unmarked numbers belong to inactive results.

Key:
Test in all cases: log2 ratio of Biotin-Ahx-Ub-VS probe labelling (fragment/DMSO); higher = less target engagement (more negative = stronger competition), active = hit call of the paper (q ≤ 0.05, log2 ratio ≤ -1)
Conditions in all cases: compound concentration: 200 uM; treatment time: 3 h
USP19 = biological target: T1, USP19 (UniProt O94966)
T1 sequence (whole entry): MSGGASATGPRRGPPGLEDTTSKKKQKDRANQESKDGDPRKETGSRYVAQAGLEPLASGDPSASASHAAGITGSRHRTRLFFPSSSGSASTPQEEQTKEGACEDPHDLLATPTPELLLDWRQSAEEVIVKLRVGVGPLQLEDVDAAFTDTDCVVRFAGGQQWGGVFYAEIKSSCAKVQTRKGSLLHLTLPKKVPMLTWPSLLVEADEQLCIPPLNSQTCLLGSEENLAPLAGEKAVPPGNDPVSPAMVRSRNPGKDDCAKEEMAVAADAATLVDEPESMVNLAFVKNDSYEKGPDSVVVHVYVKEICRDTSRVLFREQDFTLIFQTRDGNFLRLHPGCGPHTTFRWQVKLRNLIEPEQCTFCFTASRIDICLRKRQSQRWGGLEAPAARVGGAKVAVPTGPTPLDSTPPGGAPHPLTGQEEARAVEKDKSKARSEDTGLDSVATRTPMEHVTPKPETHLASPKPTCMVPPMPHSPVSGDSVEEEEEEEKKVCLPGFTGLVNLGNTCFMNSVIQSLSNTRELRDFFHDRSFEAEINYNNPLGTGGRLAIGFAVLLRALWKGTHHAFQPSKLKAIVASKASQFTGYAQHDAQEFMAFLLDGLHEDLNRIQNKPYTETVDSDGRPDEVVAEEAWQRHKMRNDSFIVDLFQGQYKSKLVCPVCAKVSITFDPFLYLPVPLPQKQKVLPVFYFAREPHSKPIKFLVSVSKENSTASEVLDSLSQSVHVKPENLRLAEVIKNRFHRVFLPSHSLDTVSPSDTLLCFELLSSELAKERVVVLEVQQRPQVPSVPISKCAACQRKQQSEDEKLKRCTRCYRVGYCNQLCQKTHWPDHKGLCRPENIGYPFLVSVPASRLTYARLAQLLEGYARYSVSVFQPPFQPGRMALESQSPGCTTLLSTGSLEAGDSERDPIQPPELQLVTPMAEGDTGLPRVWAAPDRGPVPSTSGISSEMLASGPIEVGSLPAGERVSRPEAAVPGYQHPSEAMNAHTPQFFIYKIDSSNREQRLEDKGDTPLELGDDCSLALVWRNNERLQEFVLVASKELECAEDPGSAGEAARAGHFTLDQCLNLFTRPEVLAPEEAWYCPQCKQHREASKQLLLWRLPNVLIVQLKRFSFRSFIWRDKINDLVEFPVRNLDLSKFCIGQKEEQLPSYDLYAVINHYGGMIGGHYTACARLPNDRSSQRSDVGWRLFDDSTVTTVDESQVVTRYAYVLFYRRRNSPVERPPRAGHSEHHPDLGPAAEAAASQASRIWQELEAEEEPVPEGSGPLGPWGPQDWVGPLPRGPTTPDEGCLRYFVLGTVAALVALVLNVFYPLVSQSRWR
Method in brief: (§1)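 HEK293T lysate (495 µg per sample, in Tris/CHAPS/IGEPAL buffer with protease inhibitors) was exposed in triplicate for 3 h to fragment at 200 µM or to vehicle, then to Biotin-Ahx-Ub-VS at 0.5 µM final for 1 h. Labelled DUBs were enriched on NeutrAvidin, digested with LysC and trypsin, and analysed by diaPASEF LC-MS/MS. Spectronaut label-free quantities were normalised to the global median, and values are average log2 ratios of fragment over vehicle from an unpaired t-test. Only proteins with ≥2 unique peptides were used.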

USP22 = biological target: T2, USP22 (UniProt Q9UPT9)
T2 sequence (whole entry): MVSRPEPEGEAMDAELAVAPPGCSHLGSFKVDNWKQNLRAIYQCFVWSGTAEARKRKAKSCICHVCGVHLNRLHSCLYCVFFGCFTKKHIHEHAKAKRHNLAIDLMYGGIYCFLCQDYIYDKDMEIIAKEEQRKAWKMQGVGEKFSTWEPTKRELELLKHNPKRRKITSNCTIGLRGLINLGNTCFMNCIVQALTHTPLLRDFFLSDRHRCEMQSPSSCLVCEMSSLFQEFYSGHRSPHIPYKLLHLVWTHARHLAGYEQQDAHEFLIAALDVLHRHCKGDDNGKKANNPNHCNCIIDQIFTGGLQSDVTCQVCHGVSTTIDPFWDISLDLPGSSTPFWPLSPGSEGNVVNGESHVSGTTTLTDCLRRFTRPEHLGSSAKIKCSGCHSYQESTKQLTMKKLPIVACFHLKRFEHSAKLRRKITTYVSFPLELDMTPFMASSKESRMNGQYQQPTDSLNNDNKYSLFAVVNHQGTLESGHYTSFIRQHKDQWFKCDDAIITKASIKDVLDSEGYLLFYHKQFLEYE
Method in brief: as §1

USP24 = USP24 (UniProt Q9UPU5)
Sequence of USP24 (Q9UPU5 whole entry): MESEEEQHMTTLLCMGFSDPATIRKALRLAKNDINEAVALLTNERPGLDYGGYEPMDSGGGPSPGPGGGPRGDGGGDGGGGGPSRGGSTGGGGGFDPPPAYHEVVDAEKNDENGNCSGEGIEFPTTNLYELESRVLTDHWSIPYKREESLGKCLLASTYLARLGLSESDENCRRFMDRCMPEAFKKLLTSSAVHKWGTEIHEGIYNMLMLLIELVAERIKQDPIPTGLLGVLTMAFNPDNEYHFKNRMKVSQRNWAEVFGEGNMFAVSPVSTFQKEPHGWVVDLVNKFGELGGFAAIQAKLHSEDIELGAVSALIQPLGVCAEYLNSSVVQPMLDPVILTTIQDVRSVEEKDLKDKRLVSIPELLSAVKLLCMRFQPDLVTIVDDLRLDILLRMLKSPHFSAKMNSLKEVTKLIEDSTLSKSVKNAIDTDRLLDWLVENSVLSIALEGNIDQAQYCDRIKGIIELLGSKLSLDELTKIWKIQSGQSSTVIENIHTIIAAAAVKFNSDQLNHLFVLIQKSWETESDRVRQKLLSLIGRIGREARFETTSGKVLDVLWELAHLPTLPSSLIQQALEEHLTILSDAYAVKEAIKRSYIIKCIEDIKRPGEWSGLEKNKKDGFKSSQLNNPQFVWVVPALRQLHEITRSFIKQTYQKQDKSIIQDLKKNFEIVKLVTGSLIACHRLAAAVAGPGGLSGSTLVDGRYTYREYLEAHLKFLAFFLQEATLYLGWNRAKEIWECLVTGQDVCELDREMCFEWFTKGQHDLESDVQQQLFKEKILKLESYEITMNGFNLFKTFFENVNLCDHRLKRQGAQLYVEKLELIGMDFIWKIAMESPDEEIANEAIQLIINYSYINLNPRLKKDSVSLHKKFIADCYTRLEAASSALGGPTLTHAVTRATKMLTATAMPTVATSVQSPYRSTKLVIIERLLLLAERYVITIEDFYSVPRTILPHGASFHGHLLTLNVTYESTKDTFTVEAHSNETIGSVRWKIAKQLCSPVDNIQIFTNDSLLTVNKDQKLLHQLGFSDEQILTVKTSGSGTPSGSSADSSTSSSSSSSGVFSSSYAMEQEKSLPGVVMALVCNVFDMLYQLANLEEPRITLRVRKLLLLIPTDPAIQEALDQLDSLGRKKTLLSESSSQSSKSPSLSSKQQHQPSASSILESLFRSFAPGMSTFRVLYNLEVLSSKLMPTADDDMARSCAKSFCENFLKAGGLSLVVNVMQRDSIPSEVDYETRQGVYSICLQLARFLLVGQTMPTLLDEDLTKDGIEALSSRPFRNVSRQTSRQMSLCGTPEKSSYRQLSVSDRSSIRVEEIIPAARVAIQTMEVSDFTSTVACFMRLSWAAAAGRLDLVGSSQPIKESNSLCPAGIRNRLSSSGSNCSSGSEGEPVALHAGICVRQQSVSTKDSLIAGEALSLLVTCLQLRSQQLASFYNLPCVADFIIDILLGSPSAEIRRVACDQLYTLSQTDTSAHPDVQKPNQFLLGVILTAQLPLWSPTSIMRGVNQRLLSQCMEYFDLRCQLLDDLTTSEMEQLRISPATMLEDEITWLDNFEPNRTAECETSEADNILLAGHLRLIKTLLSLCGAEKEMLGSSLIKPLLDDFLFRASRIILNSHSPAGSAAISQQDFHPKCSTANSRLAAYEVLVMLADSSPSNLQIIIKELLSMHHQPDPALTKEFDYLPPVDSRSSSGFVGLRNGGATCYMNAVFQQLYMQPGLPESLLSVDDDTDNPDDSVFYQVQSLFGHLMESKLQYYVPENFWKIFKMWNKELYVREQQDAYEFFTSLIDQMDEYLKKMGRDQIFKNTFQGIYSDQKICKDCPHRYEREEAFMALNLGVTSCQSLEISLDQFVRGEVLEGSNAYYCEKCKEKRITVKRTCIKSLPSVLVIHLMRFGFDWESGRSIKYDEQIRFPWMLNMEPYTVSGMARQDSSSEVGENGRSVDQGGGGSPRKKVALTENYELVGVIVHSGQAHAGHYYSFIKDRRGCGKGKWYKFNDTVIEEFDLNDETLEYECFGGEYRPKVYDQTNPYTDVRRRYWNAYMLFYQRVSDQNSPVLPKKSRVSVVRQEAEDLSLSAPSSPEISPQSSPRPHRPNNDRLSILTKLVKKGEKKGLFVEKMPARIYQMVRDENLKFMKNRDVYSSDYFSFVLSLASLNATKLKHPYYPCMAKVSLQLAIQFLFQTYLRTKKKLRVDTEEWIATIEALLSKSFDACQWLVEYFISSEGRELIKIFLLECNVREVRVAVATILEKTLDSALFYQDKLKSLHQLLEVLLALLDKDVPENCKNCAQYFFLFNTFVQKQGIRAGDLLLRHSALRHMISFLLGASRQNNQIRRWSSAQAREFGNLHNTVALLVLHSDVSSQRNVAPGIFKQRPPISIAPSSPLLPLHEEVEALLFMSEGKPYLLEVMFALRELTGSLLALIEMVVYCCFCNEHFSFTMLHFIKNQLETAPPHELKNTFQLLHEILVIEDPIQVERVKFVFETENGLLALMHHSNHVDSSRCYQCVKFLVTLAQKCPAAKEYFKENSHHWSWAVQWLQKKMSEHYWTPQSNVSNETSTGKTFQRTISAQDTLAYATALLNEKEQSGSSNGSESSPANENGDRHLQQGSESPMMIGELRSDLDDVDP
Method in brief: as §1

USP25 = biological target: T3, USP25 (UniProt Q9UHP3)
T3 sequence (whole entry): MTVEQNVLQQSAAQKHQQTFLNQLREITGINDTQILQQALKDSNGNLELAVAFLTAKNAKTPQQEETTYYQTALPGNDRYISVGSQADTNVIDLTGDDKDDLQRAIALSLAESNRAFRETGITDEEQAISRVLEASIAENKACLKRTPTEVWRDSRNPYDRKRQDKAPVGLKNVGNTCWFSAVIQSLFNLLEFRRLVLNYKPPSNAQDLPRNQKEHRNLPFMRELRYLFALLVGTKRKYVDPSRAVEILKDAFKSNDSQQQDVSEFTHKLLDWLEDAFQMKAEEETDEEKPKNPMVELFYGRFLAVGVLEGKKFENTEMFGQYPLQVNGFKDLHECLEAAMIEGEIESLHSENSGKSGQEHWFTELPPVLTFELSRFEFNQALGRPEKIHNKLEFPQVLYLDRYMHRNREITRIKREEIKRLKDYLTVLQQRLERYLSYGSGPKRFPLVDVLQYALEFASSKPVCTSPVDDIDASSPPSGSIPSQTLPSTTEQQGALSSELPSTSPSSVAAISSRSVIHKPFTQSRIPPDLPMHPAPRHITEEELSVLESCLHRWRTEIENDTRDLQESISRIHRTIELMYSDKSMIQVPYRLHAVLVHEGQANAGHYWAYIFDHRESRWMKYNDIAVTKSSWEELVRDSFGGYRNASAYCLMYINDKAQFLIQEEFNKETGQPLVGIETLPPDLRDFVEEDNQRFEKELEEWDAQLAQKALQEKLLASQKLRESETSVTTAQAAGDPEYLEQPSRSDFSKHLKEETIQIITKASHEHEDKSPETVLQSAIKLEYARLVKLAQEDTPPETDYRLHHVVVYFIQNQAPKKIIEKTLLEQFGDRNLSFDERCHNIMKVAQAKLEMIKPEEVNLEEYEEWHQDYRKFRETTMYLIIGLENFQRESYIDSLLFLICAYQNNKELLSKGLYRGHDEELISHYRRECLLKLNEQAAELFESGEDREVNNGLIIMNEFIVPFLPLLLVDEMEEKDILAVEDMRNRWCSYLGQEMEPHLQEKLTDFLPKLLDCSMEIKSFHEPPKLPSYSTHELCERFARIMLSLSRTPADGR
Method in brief: as §1

USP28 = biological target: T4, USP28 (UniProt Q96RU2)
T4 sequence (whole entry): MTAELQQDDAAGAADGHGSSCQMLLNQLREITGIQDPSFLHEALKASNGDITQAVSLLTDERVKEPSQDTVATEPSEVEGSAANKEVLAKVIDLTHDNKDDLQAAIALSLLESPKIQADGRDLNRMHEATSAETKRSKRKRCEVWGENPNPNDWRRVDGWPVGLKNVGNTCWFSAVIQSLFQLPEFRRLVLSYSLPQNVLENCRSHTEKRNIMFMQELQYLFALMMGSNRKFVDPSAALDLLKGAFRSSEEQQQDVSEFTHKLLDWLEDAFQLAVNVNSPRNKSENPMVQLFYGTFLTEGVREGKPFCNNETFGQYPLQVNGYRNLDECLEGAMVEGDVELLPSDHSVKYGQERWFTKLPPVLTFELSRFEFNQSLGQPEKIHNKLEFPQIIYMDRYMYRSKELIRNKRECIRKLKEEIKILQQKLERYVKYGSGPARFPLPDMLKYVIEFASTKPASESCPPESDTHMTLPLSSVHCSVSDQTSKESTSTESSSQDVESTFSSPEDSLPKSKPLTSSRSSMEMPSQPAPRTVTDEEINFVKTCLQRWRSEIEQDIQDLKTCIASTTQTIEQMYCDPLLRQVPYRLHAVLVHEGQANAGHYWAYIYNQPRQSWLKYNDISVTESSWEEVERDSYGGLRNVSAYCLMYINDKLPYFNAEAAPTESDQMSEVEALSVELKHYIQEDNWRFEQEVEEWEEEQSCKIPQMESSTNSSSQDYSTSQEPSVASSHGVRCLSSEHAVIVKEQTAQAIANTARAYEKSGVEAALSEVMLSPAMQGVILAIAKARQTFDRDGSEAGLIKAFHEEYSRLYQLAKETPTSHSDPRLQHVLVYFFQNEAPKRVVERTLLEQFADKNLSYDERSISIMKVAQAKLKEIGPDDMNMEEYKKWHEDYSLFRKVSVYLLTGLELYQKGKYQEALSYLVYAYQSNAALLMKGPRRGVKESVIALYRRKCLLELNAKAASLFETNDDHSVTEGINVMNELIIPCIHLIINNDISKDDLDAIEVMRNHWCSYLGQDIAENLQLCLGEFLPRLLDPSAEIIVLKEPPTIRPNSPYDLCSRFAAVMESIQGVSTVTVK
Method in brief: as §1

O=C(CCl)Nc1nc(-c2cccs2)cs1
log2 ratio of Biotin-Ahx-Ub-VS probe labelling (USP19): -0.517 | log2 ratio of Biotin-Ahx-Ub-VS probe labelling (USP22): -0.167 | log2 ratio of Biotin-Ahx-Ub-VS probe labelling (USP24): -1.48 (active) | log2 ratio of Biotin-Ahx-Ub-VS probe labelling (USP25): -0.387 | log2 ratio of Biotin-Ahx-Ub-VS probe labelling (USP28): -0.678
